Test results: the supplement of paper PMC11732987, “Enantioselective OTUD7B fragment discovery through chemoproteomics screening and high-throughput optimisation” (Communications Chemistry, 2025)

Columns and labels:
Experiment in all cases: log2 ratio of Biotin-Ahx-Ub-VS probe labelling (fragment/DMSO); higher = less target engagement (more negative = stronger competition), active = hit call of the paper (q ≤ 0.05, log2 ratio ≤ -1)
Settings in all cases: compound concentration: 200 uM; treatment time: 3 h
[1] = biological target: USP9X (UniProt Q93008)
How it was run: (§1)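 HEK293T lysate in Tris/CHAPS/IGEPAL buffer with protease inhibitors (495 µg per sample) was given fragment at 200 µM or vehicle for 3 h, in triplicate. It then received Biotin-Ahx-Ub-VS at 0.5 µM final for 1 h. Labelled DUBs were NeutrAvidin-enriched, digested with LysC and trypsin, and run by diaPASEF LC-MS/MS. Values are average log2 fragment/vehicle ratios by unpaired t-test on global-median-normalised Spectronaut quantities of proteins with ≥2 unique peptides.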

[2] = biological target: UniProt O00487
How it was run: as §1

[3] = biological target: UniProt O00507
How it was run: as §1

[4] = biological target: UniProt P51784
How it was run: as §1

[5] = biological target: T1, UniProt Q5T2D3
T1 sequence (whole entry): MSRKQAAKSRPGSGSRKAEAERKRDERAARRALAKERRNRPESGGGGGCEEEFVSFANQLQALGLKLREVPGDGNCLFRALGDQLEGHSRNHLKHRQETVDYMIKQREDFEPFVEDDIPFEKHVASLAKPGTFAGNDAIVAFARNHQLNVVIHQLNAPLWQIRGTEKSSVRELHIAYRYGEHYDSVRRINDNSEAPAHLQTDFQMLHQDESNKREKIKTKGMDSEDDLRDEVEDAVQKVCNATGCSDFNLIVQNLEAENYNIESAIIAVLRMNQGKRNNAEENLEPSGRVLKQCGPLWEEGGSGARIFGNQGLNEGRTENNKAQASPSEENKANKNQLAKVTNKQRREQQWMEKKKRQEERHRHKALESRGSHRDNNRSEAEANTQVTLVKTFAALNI
How it was run: as §1

[6] = biological target: T2, UniProt Q8TE49
T2 sequence (whole entry): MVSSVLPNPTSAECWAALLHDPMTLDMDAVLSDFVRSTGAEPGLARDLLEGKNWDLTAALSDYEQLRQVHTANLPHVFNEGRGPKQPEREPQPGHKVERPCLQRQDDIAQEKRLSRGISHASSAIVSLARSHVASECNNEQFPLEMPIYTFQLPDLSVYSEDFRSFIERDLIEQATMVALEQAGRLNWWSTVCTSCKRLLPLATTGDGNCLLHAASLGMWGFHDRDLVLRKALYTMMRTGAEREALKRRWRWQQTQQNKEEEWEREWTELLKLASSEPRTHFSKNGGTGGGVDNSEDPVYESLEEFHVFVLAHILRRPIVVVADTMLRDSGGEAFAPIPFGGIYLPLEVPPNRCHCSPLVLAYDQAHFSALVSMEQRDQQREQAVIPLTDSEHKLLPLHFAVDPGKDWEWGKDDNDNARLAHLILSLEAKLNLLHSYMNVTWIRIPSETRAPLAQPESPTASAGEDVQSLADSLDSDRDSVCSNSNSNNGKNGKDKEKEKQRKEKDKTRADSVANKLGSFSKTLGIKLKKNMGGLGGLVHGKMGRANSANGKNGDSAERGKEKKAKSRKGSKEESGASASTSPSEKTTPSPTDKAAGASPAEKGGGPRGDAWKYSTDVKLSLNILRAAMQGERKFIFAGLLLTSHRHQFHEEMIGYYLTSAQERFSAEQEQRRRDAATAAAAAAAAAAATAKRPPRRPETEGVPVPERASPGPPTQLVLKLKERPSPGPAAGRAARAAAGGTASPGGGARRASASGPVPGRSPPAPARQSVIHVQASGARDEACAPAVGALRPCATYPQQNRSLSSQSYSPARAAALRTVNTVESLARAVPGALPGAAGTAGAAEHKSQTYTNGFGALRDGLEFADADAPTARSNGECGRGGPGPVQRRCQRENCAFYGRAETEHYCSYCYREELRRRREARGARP
How it was run: as §1

[7] = biological target: T3, UniProt Q9P2H5
T3 sequence (whole entry): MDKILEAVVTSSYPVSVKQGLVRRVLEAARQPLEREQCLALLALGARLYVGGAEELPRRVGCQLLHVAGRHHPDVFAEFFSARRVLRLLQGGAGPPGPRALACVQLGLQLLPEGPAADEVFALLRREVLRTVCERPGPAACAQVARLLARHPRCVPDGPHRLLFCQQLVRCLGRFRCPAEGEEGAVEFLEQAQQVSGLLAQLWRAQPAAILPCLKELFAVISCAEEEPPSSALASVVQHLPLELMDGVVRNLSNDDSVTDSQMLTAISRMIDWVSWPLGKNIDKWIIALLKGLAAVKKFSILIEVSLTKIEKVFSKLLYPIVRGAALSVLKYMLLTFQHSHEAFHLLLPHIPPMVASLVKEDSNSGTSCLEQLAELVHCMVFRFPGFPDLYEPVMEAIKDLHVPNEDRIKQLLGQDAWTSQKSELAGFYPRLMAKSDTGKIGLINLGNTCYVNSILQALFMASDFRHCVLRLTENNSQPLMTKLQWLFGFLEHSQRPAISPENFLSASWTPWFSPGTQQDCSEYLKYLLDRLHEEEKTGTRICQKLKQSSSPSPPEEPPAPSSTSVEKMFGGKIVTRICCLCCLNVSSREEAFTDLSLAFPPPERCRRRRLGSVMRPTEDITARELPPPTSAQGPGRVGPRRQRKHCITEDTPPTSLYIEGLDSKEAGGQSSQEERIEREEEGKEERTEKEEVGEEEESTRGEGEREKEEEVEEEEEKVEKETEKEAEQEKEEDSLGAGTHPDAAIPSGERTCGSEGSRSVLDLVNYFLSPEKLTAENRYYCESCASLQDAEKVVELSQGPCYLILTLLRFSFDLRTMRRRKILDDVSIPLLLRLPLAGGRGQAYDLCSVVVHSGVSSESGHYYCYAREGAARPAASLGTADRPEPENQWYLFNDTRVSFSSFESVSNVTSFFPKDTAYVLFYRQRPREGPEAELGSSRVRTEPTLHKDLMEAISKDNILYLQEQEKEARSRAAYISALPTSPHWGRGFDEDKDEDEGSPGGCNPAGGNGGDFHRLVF
How it was run: as §1

[8] = biological target: T4, UniProt Q9UGI0
T4 sequence (whole entry): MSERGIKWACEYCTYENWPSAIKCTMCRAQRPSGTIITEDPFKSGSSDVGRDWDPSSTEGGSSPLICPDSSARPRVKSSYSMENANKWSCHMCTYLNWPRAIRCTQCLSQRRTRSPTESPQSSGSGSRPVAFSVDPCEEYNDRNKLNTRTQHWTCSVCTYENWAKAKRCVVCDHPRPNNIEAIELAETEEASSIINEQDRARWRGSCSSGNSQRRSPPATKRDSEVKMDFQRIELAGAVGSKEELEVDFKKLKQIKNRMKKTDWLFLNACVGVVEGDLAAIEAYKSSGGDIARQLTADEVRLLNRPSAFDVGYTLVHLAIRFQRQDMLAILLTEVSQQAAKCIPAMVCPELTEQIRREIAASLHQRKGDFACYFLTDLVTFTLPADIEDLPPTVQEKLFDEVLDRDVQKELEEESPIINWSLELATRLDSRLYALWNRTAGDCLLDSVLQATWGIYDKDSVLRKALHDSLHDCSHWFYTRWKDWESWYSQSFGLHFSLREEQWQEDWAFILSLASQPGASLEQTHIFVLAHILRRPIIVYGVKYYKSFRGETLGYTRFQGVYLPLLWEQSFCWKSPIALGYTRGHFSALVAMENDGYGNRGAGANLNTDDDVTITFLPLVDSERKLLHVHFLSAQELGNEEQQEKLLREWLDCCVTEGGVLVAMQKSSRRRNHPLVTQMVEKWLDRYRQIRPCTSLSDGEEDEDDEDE
How it was run: as §1

[9] = biological target: T5, YOD1 (UniProt Q5VVQ6)
T5 sequence (whole entry): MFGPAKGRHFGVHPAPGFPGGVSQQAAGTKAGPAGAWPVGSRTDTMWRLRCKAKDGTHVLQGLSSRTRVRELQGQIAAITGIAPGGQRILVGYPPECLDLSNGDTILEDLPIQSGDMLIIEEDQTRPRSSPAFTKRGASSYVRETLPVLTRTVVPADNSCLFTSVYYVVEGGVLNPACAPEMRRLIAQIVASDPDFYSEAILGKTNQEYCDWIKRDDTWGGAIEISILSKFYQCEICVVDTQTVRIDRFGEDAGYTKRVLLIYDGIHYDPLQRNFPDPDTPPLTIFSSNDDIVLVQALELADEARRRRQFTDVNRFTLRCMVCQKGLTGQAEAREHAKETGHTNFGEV
How it was run: as §1

Measured: log2 ratio of Biotin-Ahx-Ub-VS probe labelling

Sequence of USP9X (Q93008 whole entry, the tested form may be a part): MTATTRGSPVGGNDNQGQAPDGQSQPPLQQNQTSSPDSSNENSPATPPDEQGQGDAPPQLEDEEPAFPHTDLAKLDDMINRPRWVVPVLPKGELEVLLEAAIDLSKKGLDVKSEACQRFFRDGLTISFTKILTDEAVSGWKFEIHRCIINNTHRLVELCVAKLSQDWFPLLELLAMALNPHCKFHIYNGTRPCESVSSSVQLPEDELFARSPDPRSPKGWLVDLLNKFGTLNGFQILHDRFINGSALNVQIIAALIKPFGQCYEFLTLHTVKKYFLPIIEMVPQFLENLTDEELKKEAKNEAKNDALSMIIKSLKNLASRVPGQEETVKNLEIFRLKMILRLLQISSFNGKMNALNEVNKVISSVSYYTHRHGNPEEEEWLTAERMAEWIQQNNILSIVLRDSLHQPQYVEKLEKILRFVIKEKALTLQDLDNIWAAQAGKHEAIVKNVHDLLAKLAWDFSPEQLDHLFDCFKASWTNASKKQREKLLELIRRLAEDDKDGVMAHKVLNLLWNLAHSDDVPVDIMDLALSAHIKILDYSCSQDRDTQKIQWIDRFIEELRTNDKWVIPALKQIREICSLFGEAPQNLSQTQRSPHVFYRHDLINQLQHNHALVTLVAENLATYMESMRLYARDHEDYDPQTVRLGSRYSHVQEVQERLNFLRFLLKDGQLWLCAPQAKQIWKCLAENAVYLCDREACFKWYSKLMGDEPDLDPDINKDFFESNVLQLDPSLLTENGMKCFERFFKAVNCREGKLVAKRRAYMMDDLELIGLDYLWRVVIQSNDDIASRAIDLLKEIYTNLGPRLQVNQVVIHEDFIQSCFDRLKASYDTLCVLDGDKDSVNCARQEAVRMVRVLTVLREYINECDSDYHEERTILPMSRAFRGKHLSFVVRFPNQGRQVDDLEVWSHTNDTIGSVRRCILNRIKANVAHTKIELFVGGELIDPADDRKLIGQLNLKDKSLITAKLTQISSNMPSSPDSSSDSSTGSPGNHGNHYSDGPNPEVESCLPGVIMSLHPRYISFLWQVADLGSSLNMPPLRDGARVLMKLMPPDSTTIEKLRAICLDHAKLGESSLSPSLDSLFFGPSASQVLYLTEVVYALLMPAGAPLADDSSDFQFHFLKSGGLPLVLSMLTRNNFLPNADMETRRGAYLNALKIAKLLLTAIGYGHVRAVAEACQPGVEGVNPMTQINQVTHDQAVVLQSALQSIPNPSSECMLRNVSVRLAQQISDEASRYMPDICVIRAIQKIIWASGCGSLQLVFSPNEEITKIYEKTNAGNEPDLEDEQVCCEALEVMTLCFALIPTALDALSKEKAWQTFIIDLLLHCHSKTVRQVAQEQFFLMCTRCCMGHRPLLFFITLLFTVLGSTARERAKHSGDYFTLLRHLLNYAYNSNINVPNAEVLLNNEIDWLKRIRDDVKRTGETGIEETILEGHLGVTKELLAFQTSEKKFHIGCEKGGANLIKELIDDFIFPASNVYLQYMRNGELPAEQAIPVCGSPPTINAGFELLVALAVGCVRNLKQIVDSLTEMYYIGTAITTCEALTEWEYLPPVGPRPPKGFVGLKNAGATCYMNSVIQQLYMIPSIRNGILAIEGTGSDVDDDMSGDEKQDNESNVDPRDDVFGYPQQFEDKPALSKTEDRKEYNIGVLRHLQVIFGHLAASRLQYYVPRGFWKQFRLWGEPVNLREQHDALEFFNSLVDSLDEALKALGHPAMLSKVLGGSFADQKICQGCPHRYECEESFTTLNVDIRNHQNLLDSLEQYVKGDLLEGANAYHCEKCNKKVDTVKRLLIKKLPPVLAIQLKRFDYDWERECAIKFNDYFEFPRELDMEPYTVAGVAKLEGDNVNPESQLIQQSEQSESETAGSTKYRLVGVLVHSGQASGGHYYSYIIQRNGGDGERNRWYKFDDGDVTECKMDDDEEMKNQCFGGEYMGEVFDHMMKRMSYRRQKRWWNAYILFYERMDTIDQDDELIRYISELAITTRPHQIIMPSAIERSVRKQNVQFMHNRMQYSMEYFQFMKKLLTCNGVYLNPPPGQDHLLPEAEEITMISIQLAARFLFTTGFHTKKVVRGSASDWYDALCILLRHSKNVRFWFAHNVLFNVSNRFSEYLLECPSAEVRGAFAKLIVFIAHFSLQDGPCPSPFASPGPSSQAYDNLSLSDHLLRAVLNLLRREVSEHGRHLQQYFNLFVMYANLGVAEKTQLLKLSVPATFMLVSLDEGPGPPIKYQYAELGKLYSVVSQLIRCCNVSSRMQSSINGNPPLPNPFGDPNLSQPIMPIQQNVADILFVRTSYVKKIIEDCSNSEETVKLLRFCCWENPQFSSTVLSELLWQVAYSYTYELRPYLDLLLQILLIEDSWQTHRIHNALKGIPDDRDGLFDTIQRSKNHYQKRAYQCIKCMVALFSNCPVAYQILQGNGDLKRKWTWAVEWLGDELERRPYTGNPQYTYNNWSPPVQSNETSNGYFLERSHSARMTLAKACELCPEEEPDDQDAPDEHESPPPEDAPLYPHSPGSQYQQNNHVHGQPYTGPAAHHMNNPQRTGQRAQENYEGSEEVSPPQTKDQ
Sequence of UniProt O00487 (O00487 whole entry): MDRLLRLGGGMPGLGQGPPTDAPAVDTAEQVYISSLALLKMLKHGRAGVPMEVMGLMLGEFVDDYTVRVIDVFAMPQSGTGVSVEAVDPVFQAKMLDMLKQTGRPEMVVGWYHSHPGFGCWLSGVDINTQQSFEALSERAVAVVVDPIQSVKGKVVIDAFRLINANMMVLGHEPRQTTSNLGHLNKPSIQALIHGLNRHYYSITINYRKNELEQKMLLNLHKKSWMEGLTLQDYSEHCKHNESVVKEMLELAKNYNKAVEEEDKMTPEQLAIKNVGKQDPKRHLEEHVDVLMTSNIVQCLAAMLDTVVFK
Sequence of UniProt P51784 (P51784 whole entry): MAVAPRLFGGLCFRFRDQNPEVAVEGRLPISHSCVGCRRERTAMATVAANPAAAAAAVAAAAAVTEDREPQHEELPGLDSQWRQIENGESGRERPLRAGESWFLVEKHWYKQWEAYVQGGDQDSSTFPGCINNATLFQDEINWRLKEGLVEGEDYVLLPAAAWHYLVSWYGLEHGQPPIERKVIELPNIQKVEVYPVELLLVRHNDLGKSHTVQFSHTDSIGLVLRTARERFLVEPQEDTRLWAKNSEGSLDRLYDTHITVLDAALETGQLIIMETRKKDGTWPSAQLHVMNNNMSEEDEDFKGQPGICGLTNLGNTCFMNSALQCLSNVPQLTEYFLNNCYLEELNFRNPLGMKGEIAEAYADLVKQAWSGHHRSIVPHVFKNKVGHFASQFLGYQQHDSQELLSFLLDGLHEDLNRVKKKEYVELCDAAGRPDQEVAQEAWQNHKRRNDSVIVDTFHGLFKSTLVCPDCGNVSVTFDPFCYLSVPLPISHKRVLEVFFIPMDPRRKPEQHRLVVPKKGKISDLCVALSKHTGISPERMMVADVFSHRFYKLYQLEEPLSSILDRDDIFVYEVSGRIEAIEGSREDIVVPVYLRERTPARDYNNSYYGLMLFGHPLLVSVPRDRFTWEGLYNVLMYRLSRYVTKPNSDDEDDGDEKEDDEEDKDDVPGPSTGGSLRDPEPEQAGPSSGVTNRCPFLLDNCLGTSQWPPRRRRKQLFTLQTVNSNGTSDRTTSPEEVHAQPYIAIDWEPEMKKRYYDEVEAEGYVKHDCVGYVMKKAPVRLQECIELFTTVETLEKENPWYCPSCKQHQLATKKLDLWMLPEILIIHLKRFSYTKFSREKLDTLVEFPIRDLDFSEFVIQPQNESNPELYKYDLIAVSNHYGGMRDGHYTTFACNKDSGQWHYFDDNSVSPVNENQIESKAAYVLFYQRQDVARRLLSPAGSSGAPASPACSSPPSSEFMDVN

O=C(CCl)N(Cc1ccsc1)C1CC1
inactive: [1] -0.139 | [2] 0.0101 | [3] -0.302 | [4] -0.0887 | [5] -0.0506 | [6] -0.101 | [7] 0.0505 | [8] -0.949 | [9] -0.0601
